Results with a measured potency or affinity are listed apart. Activity calls are given as the source filed them.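 How the source made its calls: active means average inhibition at 10 µM of 40% or more; inactive means average inhibition at 10 µM below 40%.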
Target: Krueppel-like factor 5 (Homo sapiens) (UniProt Q13887)
Test: KLF5 protein lowering by immunoblot – western blot, chemiluminescence, DLD-1 cells, titration, orthogonal assay for KLF5 inhibitor project, late-stage follow-up (AID 485336)
Conditions: DLD-1 KLF5 protein level, 24 h; series mostly up to 20 µM

Chain of Krueppel-like factor 5 (Homo sapiens) (Q13887 whole entry, looked up): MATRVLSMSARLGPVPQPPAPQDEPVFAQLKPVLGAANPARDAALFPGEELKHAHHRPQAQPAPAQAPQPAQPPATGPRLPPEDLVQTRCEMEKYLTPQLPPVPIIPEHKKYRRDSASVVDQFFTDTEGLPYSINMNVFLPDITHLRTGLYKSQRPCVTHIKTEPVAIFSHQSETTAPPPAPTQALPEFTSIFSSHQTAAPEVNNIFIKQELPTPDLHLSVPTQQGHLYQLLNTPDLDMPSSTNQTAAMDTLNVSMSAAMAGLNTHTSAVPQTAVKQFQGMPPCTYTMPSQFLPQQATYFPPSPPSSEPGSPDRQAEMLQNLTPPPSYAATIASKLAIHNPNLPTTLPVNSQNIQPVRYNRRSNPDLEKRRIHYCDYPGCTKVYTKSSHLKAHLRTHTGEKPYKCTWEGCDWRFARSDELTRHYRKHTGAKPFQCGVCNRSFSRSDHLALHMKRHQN

outcome, inactive:
CCOC(=O)c1sc(NC(=O)c2cc3c(s2)CCC(C)C3)nc1C (stereo not given)
CCOC(=O)c1sc(NC(=O)c2ccc3ncsc3c2)nc1C
Cc1ccc2nc(NC(=O)CCCc3nc4ccccc4s3)sc2c1
CCCc1ccc(-c2ccc(/C=C/C(=O)O)cc2)nc1
COC(=O)c1ccc2nc(Nc3nc4ccc(F)cc4s3)sc2c1
